{"source": "PubChem BioAssay", "note": "Measured potencies and affinities stand elsewhere. Calls of active or inactive are those of the source. The rule behind the calls is not given here.", "data": [{"experiment": "OVCAR8 cell viability loss – plate reader, dry powder samples, PAX8 project, dose response (AID 743197)", "conditions": "series mostly up to 35 µM; activity change, negative = cytotoxicity: at the top concentration", "values": [{"compound": "C[C@@H]1CN([C@@H](C)CO)C(=O)c2cc(NC(=O)Nc3cccc4ccccc34)ccc2O[C@@H]1CN(C)Cc1ccc2c(c1)OCO2", "activity change, negative = cytotoxicity": "8.47% (inactive)"}, {"compound": "C[C@@H]1CN([C@H](C)CO)C(=O)c2cc(NS(=O)(=O)c3ccc(F)cc3)ccc2O[C@@H](C)CCCCO[C@H]1CN(C)Cc1ccccc1", "activity change, negative = cytotoxicity": "16.6% (inactive)"}, {"compound": "N#C[C@H]1[C@H](c2ccc(C#CC3CCCCC3)cc2)[C@H](CO)N1C(=O)Nc1ccc(F)cc1", "activity change, negative = cytotoxicity": "-1.49% [at 30 µM] (inactive)"}, {"compound": "N#Cc1cccc(-c2ccc3c(c2)[C@@H]2[C@@H](CCN2S(=O)(=O)c2ccc(F)cc2)[C@@H](CO)N3)c1", "activity change, negative = cytotoxicity": "0.797% (inactive)"}, {"compound": "CCCN(C)C[C@H]1OCCCC[C@@H](C)Oc2ccc(NC(=O)c3ccccc3)cc2C(=O)N([C@H](C)CO)C[C@H]1C", "activity change, negative = cytotoxicity": "12.3% (inactive)"}, {"compound": "C[C@H]1CCCCO[C@H](CN(C)S(=O)(=O)c2ccc(Cl)cc2)[C@@H](C)CN([C@@H](C)CO)C(=O)c2cc(NS(=O)(=O)c3ccc(F)cc3)ccc2O1", "activity change, negative = cytotoxicity": "2.67% (inactive)"}, {"compound": "C[C@@H]1CCCCO[C@@H](CN(C)Cc2ccc(Cl)c(Cl)c2)[C@H](C)CN([C@@H](C)CO)C(=O)c2cc(NC(=O)Nc3ccccc3)ccc2O1", "activity change, negative = cytotoxicity": "-14.8% (inactive)"}, {"compound": "C[C@@H]1CN([C@H](C)CO)C(=O)c2cc(NS(=O)(=O)c3ccc(Cl)cc3)ccc2O[C@@H](C)CCCCO[C@H]1CN(C)C(=O)C1CCCCC1", "activity change, negative = cytotoxicity": "6.7% (inactive)"}, {"compound": "C[C@@H]1CN([C@H](C)CO)C(=O)c2cc(NC(=O)Nc3ccc(F)cc3)ccc2O[C@@H](C)CCCCO[C@H]1CN(C)S(=O)(=O)c1ccc(F)cc1", "activity change, negative = cytotoxicity": "1.58% (inactive)"}, {"compound": "C[C@H](CO)N1C[C@H](C)[C@@H](CN(C)Cc2ccc(Cl)c(Cl)c2)OCCCC[C@H](C)Oc2ccc(NC(=O)Nc3ccc(C(F)(F)F)cc3)cc2C1=O", "activity change, negative = cytotoxicity": "19.9% (inactive)"}, {"compound": "CC(C)CC#Cc1ccc([C@@H]2[C@@H](CO)N3CCCCN(S(=O)(=O)c4ccc(F)cc4)C[C@H]23)cc1", "activity change, negative = cytotoxicity": "-32.3% (inactive)"}, {"compound": "Cc1noc(C)c1S(=O)(=O)Nc1ccc2c(c1)C(=O)N([C@@H](C)CO)C[C@H](C)[C@H](CN(C)C(=O)Nc1ccc(C(F)(F)F)cc1)OCCCC[C@H](C)O2", "activity change, negative = cytotoxicity": "-34.2% (inactive)"}, {"compound": "COc1cccc(S(=O)(=O)N2CC[C@@H]3[C@H](CO)Nc4ccc(C5=CCCCC5)cc4[C@@H]32)c1", "activity change, negative = cytotoxicity": "-10.8% (inactive)"}, {"compound": "Cc1noc(C)c1S(=O)(=O)N(C)C[C@H]1OCCCC[C@@H](C)Oc2ccc(NS(=O)(=O)c3ccc(Cl)cc3)cc2C(=O)N([C@@H](C)CO)C[C@H]1C", "activity change, negative = cytotoxicity": "-7.95% (inactive)"}, {"compound": "Cc1ccc(S(=O)(=O)N(C)C[C@@H]2OCCCC[C@H](C)Oc3ccc(NS(=O)(=O)c4ccc(Cl)cc4)cc3C(=O)N([C@H](C)CO)C[C@H]2C)cc1", "activity change, negative = cytotoxicity": "3.48% (inactive)"}, {"compound": "C[C@@H]1CN([C@H](C)CO)C(=O)c2c(c3ccccc3n2C)-c2ccccc2CO[C@H]1CN(C)S(=O)(=O)c1cccc(F)c1", "activity change, negative = cytotoxicity": "-22.9% (inactive)"}, {"compound": "C[C@@H]1CN([C@@H](C)CO)C(=O)Cc2cc(NC(=O)Nc3ccc(C(F)(F)F)cc3)ccc2O[C@H]1CN(C)S(=O)(=O)c1ccc(F)cc1", "activity change, negative = cytotoxicity": "21.7% (inactive)"}, {"compound": "O=C(Nc1ccc(F)cc1)N1CCCCN2[C@@H](CO)[C@@H](c3ccc(-c4cccc(F)c4)cc3)[C@@H]2C1", "activity change, negative = cytotoxicity": "9.37% (inactive)"}, {"compound": "C[C@H](CO)N1C[C@H](C)[C@H](CN(C)Cc2ccc(Cl)c(Cl)c2)OCCCC[C@H](C)Oc2ccc(NC(=O)Nc3ccccc3)cc2C1=O", "activity change, negative = cytotoxicity": "-6.49% (inactive)"}, {"compound": "C[C@@H]1CN([C@@H](C)CO)C(=O)c2cccc(NC(=O)c3ccncc3)c2O[C@@H]1CN(C)S(=O)(=O)c1cccs1", "activity change, negative = cytotoxicity": "8.63% (inactive)"}, {"compound": "C[C@@H]1CCCCO[C@H](CN(C)C)[C@H](C)CN([C@H](C)CO)C(=O)c2cc(NC(=O)Nc3cccc4ccccc34)ccc2O1", "activity change, negative = cytotoxicity": "10.4% (inactive)"}, {"compound": "COc1ccc(S(=O)(=O)Nc2ccc3c(c2)CC(=O)N([C@H](C)CO)C[C@H](C)[C@@H](CN(C)Cc2ccc(-c4ccccc4)cc2)O3)cc1", "activity change, negative = cytotoxicity": "16.2% (inactive)"}, {"compound": "C[C@H]1CCCCO[C@@H](CN(C)C(=O)Nc2ccc(C(F)(F)F)cc2)[C@@H](C)CN([C@@H](C)CO)C(=O)c2cc(NS(=O)(=O)c3cn(C)cn3)ccc2O1", "activity change, negative = cytotoxicity": "-2.9% (inactive)"}, {"compound": "Cc1ccc(S(=O)(=O)Nc2ccc3c(c2)C(=O)N([C@@H](C)CO)C[C@@H](C)[C@H](CN(C)S(=O)(=O)c2ccc(Cl)cc2)OCCCC[C@@H](C)O3)cc1", "activity change, negative = cytotoxicity": "8.36% (inactive)"}, {"compound": "C[C@H](CO)N1C[C@H](C)[C@@H](CN(C)Cc2ccc(Cl)c(Cl)c2)OCCCC[C@H](C)Oc2ccc(NS(=O)(=O)c3ccccc3)cc2C1=O", "activity change, negative = cytotoxicity": "-32.2% (inactive)"}, {"compound": "C[C@@H]1CCCCO[C@@H](CN(C)C(=O)Cc2ccccc2)[C@@H](C)CN([C@@H](C)CO)C(=O)c2cc(NC(=O)Nc3ccc(C(F)(F)F)cc3)ccc2O1", "activity change, negative = cytotoxicity": "35.1% (inactive)"}]}]}
